In PubChem BioAssay AID1159580 (chemical genetic matrix, 2015):
“And” between values parts separate entries of the source, which are not always exact repeats. Identical values can stand only once. The whole screen tested about 5,500 compounds, of which about 2,000 (36%) were called active. Roughly 18% stayed inconclusive and do not appear here. No stated cut-off is given here; in the data, active means normalized growth mostly below about 0.91 (no sharp cut-off); inconclusive means no clear call, values can overlap the other calls; inactive means mostly above about 0.92. Some of the results follow.

Assay: chemical genetic growth profiling, strain panel (AID 1159580);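 further: tested at 20 µM; growth read once vehicle control cultures reached saturation at 30 °C; 1 = growth at the plate median or of vehicle wells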
Settings: S. cerevisiae deletion strains, growth OD

Measured: normalized growth

CCCCCCCCNC(C)C(O)c1ccc(SC(C)C)cc1 (stereo not drawn)
inactive: locus YHR079C, strain IRE1, stronger effect = lower value 0.911 | locus YIL125W, strain kgd1, stronger effect = lower value 1 | locus YJR066W, strain TOR1, stronger effect = lower value 0.885
0.0483 (active) and 0.892 (inactive): locus YHR030C, strain SLT2, stronger effect = lower value
active: locus YAL021C, strain ccr4, stronger effect = lower value 0.0594 | locus YAL026C, strain drs2, stronger effect = lower value 0.0595 | locus YAL030W, strain snc1, stronger effect = lower value 0.0546 | locus YBL061C, strain skt5, stronger effect = lower value 0.0571 | locus YBR009C, strain hhf1, stronger effect = lower value 0.0563 | locus YBR021W, strain FUR4, stronger effect = lower value 0.0834 | locus YBR023C, strain chs3, stronger effect = lower value 0.0584 | locus YBR171W, strain sec66, stronger effect = lower value 0.0741 | locus YBR229C, strain ROT2, stronger effect = lower value 0.0441 | locus YBR231C, strain swc5, stronger effect = lower value 0.0585 | locus YBR279W, strain paf1, stronger effect = lower value 0.0682 | locus YCL011C, strain gbp2, stronger effect = lower value 0.055 | locus YCL016C, strain dcc1, stronger effect = lower value 0.0618 | locus YCL029C, strain bik1, stronger effect = lower value 0.0564 | locus YCL069W, strain vba3, stronger effect = lower value 0.0585 | locus YCR088W, strain abp1, stronger effect = lower value 0.0581 | locus YDL005C, strain med2, stronger effect = lower value 0.0745 | locus YDL035C, strain GPR1, stronger effect = lower value 0.0475 | locus YDL040C, strain nat1, stronger effect = lower value 0.0579 | locus YDL074C, strain BRE1, stronger effect = lower value 0.0735 | locus YDL101C, strain DUN1, stronger effect = lower value 0.0522 | locus YDL134C, strain PPH21, stronger effect = lower value 0.047 | locus YDL185W, strain tfp1, stronger effect = lower value 0.262 | locus YDL192W, strain arf1, stronger effect = lower value 0.0576 | locus YDR001C, strain nth1, stronger effect = lower value 0.06 | locus YDR069C, strain doa4, stronger effect = lower value 0.0584 | locus YDR101C, strain arx1, stronger effect = lower value 0.0541 | locus YDR137W, strain rgp1, stronger effect = lower value 0.0948 | locus YDR150W, strain NUM1, stronger effect = lower value 0.0542 | locus YDR159W, strain sac3, stronger effect = lower value 0.0734 | locus YDR162C, strain NBP2, stronger effect = lower value 0.0459 | locus YDR195W, strain ref2 0.0984 | locus YDR297W, strain sur2, stronger effect = lower value 0.0553 | locus YDR318W, strain mcm21, stronger effect = lower value 0.0585 | locus YDR334W, strain swr1, stronger effect = lower value 0.0597 | locus YDR335W, strain msn5, stronger effect = lower value 0.0583 | locus YDR388W, stronger effect = lower value 0.054 | locus YDR392W, strain spt3, stronger effect = lower value 0.0655 | locus YDR502C, strain sam2, stronger effect = lower value 0.056 | locus YEL003W, strain gim4, stronger effect = lower value 0.0594 | locus YEL037C, strain rad23, stronger effect = lower value 0.0554 | locus YEL061C, strain CIN8 (second series), stronger effect = lower value 0.0597 | locus YEL061C, strain CIN8, stronger effect = lower value 0.0482 | locus YER015W, strain faa2, stronger effect = lower value 0.0595 | locus YER016W, strain bim1, stronger effect = lower value 0.0591 | locus YER110C, stronger effect = lower value 0.0696 | locus YER111C, strain swi4, stronger effect = lower value 0.0814 | locus YER155C, strain BEM2 (second series), stronger effect = lower value 0.0808 | locus YER155C, strain BEM2, stronger effect = lower value 0.0577 | locus YER167W, strain BCK2, stronger effect = lower value 0.0469 | locus YFR010W, strain ubp6, stronger effect = lower value 0.0616 | locus YGL078C, strain dbp3, stronger effect = lower value 0.902 | locus YGL086W, strain mad1, stronger effect = lower value 0.0521 | locus YGL167C, strain pmr1, stronger effect = lower value 0.077 | locus YGL173C, strain kem1, stronger effect = lower value 0.0661 | locus YGL227W, strain vid30, stronger effect = lower value 0.06 | locus YGL240W, strain doc1, stronger effect = lower value 0.0665 | locus YGL248W, strain PDE1, stronger effect = lower value 0.0436 | locus YGL253W, strain hxk2, stronger effect = lower value 0.0517 | locus YGR135W, strain pre9, stronger effect = lower value 0.0567 | locus YGR252W, strain gcn5, stronger effect = lower value 0.109 | locus YHR013C, strain ard1, stronger effect = lower value 0.0967 | locus YHR027C, strain rpn1, stronger effect = lower value 0.0609 | locus YHR079C, strain IRE1 (second series), stronger effect = lower value 0.0545 | locus YHR094C, strain hxt1, stronger effect = lower value 0.0553 | locus YHR129C, strain ARP1, stronger effect = lower value 0.0538 | locus YHR142W, strain chs7, stronger effect = lower value 0.0639 | locus YHR200W, strain rpn10, stronger effect = lower value 0.0572 | locus YIL066C, strain RNR3, stronger effect = lower value 0.0459 | locus YIL073C, strain SPO22, stronger effect = lower value 0.102 | locus YIR030C, strain dcg1, stronger effect = lower value 0.0568 | locus YJL092W, strain hpr5, stronger effect = lower value 0.0567 | locus YJL095W, strain BCK1 (second series), stronger effect = lower value 0.0551 | locus YJL095W, strain BCK1, stronger effect = lower value 0.0554 and 0.787 | locus YJL115W, strain asf1, stronger effect = lower value 0.069 | locus YJL129C, strain trk1, stronger effect = lower value 0.0791 | locus YJL134W, strain LCB3, stronger effect = lower value 0.0468 | locus YJL154C, strain vps35, stronger effect = lower value 0.0585 | locus YJL164C, strain tpk1, stronger effect = lower value 0.0551 | locus YJL166W, strain qcr8, stronger effect = lower value 0.0569 | locus YJL168C, strain set2, stronger effect = lower value 0.0547 | locus YJL187C, strain SWE1 (second series), stronger effect = lower value 0.0448 | locus YJR043C, strain POL32, stronger effect = lower value 0.0599 | locus YJR075W, strain HOC1, stronger effect = lower value 0.0593
